These results are taken from PubChem BioAssay (EPA / NIEHS).

Several values for one entry are separate records, joined by “and”; a condition that tells them apart may be missing. Identical values can stand only once. Results filed as inconclusive are left out. Activity calls are given as the source filed them. The calls were made as follows: active = hit-call score of the fitted dose curve at least 0.9, where 1 is the maximum; inconclusive = response in the unintended direction; inactive = score below 0.9.

A short description of assay [1]: TOX21_p53_BLA_p2_viability: Viability Assessment in the Tox21 HCT-116 p53 Agonism Beta-lactamase Assay, Phase 2 (AID 2283591).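 Also: compound exposure lasted 16 h at 37 °C; actives lower the ATP signal meaning cytotoxicity.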 Put shortly: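 HCT116 p53-bla cells, 4000/well, dosed after 5 h plating (217-fold dilution of DMSO stocks) and incubated 16 h at 37C. Viability taken as cellular ATP by CellTiter-Glo luminescence after 30 min RT; signal loss marks cytotoxicity.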

Assay [2] deals with Cellular tumor antigen p53 (Homo sapiens) (UniProt P04637). The experiment in a line: TOX21_p53_BLA_p2_ratio: Tox21 HCT-116 p53 Agonism Beta-lactamase Assay, Ratio, Phase 2 (AID 2283592). In a few lines: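 Read-out is the blue/green (460/530 nm, 405 nm excitation) ratio after 2 h CCF4-AM loading, fitted as gain versus DMSO. Compounds, pinned at 217-fold dilution from DMSO stocks, stayed 16 h on HCT-116 beta-lactamase reporter cells seeded 5 h earlier.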

Assay [3] can be described thus: TOX21_p53_BLA_p3_viability: Viability Assessment in the Tox21 HCT-116 p53 Agonism Beta-lactamase Assay, Phase 3 (AID 2283593).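 Also: cells exposed to compound for 16 h before reading.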 In a few lines:
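HCT116 cells, 4000/well, dosed 5 h after plating by pin transfer (217-fold dilution from DMSO stock) and incubated 16 h at 37C, 5% CO2. Viability read as ATP luminescence with CellTiter-Glo after 30 min at room temperature.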

Assay [4] has as its target Cellular tumor antigen p53 (Homo sapiens) (UniProt P04637). The experiment in a line: TOX21_p53_BLA_p3_ratio: Tox21 HCT-116 p53 Agonism Beta-lactamase Assay, Ratio, Phase 3 (AID 2283596). In a few lines:
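Cells were seeded at 4000/well, rested 5 h at 37C, then dosed with DMSO compound solutions (217-fold dilution) for 16 h. CCF4-AM substrate was loaded for 2 h at room temperature, and the 460/530 nm emission ratio was fitted for gain of signal versus DMSO.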

Assay [5] can be described thus: TOX21_p53_BLA_p4_viability: Viability Assessment in the Tox21 HCT-116 p53 Agonism Beta-lactamase Assay, Phase 4 (AID 2283597).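 Also: hits lower the luminescence signal meaning cytotoxicity.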 In a few lines:
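Cytotoxicity as reduced cellular ATP (CellTiter-Glo luminescence, 30 min room temperature), measured in the same wells following the CCF4 FRET p53 reading. Human HCT-116 cells received compounds in DMSO (217-fold dilution) for 16 h.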

Assay [6] concerns the target Cellular tumor antigen p53 (Homo sapiens) (UniProt P04637). Nature of the assay: TOX21_p53_BLA_p5_ratio: Tox21 HCT-116 p53 Agonism Beta-lactamase Assay, Ratio, Phase 5 (AID 2283599). In a few lines:
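HCT-116 p53-bla cells (4000/well) plated 5 h, dosed with compound (217-fold DMSO dilution) for 16 h at 37 C; CCF4-AM substrate 2 h at room temperature. Activity is the 460/530 nm emission ratio (405 nm excitation), fitted in gain-of-signal direction versus DMSO.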

A short description of assay [7]: TOX21_p53_BLA_p5_viability: Viability Assessment in the Tox21 HCT-116 p53 Agonism Beta-lactamase Assay, Phase 5 (AID 2283600). In a few lines: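 Viability came from CellTiter-Glo ATP luminescence, read after 30 min at room temperature. Before this, HCT-116 p53-bla cells (4000/well) had 16 hours of compound exposure at 37C, with DMSO stocks diluted 217-fold on transfer.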

For assay [8], the target named is Cellular tumor antigen p53 (Homo sapiens) (UniProt P04637). The experiment in a line: TOX21_p53_BLA_p4_ratio: Tox21 HCT-116 p53 Agonism Beta-lactamase Assay, Ratio, Phase 4 (AID 2283601). In a few lines: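 HCT-116 p53 beta-lactamase reporter cells (4000/well) preincubated 5 h, then compound (217-fold dilution of DMSO stock) for 16 h at 37C. CCF4-AM substrate added 2 h at room temperature; 460/530 nm emission ratio fitted upward versus DMSO.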

The next assay addresses THRB (gene 7068) (UniProt P10828). Nature of the assay: TOX21_TRB_BLA_Antagonist_Followup_ratio: Tox21 Thyroid Hormone Receptor beta Antagonism Beta-lactamase (BLA) Follow-Up Assay, Ratio (AID 2283958). In a few lines:
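Using charcoal-stripped 2% FBS medium, human TRβ-LBD/GAL4 reporter HEK293T cells received test compounds for 18 h. The endpoint is the cleaved-to-uncleaved substrate ratio (460/530 nm).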

Assay [9] can be described thus: TOX21_TRB_BLA_Antagonist_Followup_viability: Viability Assessment in the Tox21 Thyroid Hormone Receptor beta Antagonism Beta-lactamase (BLA) Follow-Up Assay (AID 2283961). In a few lines: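 ATP-based CellTiter-Glo luminescence (30 min, room temperature) run in the same wells as the TRβ-bla readout. Cells: GeneBLAzer HEK293T expressing GAL4-TRβ LBD, exposed 18 h at 37C to compounds at 11 concentrations in triplicate, stripped-serum medium.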

The target in assay [10] is Retinoic acid receptor RXR-alpha (Homo sapiens) (UniProt P19793). Nature of the assay: TOX21_TR_RXR_BLA_Antagonist_Followup_ratio: Tox21 Thyroid Hormone Receptor beta Retinoid X Receptor alpha (RXRa) Antagonism Beta-lactamase (BLA) Follow-Up Assay, Ratio (AID 2283972). In a few lines:
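After 5 h attachment at 37C, HEK293T RXRa-bla cells (2,500/well, 2% charcoal-stripped FBS, no phenol red) received compounds at 11 concentrations in triplicate for 16 h. Beta-lactamase read as 460:530 nm ratio after 2 h RT substrate loading.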

Assay [11] is described as follows: TOX21_TR_RXR_BLA_Antagonist_Followup_viability: Viability Assessment in the Tox21 Thyroid Hormone Receptor beta Retinoid X Receptor alpha (RXRa) Antagonism Beta-lactamase (BLA) Follow-Up Assay (AID 2283979). Put shortly: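 RXRa-bla HEK293T cells (2,500/well, phenol red-free DMEM, 2% charcoal-stripped FBS) were attached 5 h, then exposed to compounds at 11 concentrations in triplicate for 16 h at 37C. Viability measured by CellTiter-Glo ATP luminescence, bidirectional fitting versus DMSO.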

The target in a further assay is PGR (gene 5241) (UniProt P06401). Nature of the assay: TOX21_PR_BLA_Followup_Antagonist_ratio: Tox21 HEK293 Progesterone Receptor (PR) Antagonism Beta-lactamase Follow-Up Assay, Ratio (AID 2283934).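 Also: PR-UAS-bla HEK293T cells stimulated with 1 nM R5020 agonist for 16 hr.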 Put shortly:
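Measured in PR-UAS-bla HEK293T cells co-treated with compound and 1 nM promegestone for 16 hr; beta-lactamase ratio read after 2 h FRET substrate loading, with parallel CellTiter-Glo cytotoxicity.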

A short description of assay [12]: TOX21_PR_BLA_Followup_Agonist_viability: Viability Assessment in the Tox21 HEK293 Progesterone Receptor (PR) Agonism Beta-lactamase Follow-Up Assay (AID 2283935).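 Also: signal loss means lower viability so actives are cytotoxic.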 In a few lines:
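Viability is read as CellTiter-Glo luminescence, where loss of signal indicates cytotoxicity. The cells are PR-UAS-bla HEK293T given compounds for 16 hr at 37C and 5% CO2, in the same wells used for the bla readout.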

Assay [13] is described as follows: TOX21_PR_BLA_Followup_Antagonist_viability: Viability Assessment in the Tox21 HEK293 Progesterone Receptor (PR) Antagonism Beta-lactamase Follow-Up Assay (AID 2283936).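 Also: cells exposed to compound with R5020 agonist for 16 h; hits lower the luminescence signal meaning cytotoxicity.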 In a few lines: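 PR-UAS-bla HEK293T cells in medium with 2% charcoal-stripped FBS were treated with compounds plus R5020 for 16 hr at 37C. After the beta-lactamase read, CellTiter-Glo was added to the same wells and luminescence read after 30 min at room temperature.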

In assay [14] the target is Thyroid hormone receptor alpha (Rattus norvegicus) + Thyroid hormone receptor beta (Rattus norvegicus) (UniProt P18113+P63059). Nature of the assay: TOX21_TR_LUC_GH3_Antagonist_Followup: Tox21 GH3 Thyroid Hormone Receptor Antagonism Luciferase Follow-Up Assay (AID 2283942). Put shortly:
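Luminescence read-out (ONE-Glo, 30 min at room temperature) in GH3 reporter cells challenged with 1.0 nM T3 final. Compounds ran at 92 uM to 5nM over 15 concentrations for 24 h; DMSO served as negative control and baseline.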

Another assay has as its target THRA (gene 7067) (UniProt P10827). The experiment in a line: TOX21_TRA_COA_Antagonist_Followup_ratio: Tox21 Thyroid Hormone Receptor alpha Antagonism through Coactivator Recruitment Follow-Up Assay, Ratio (AID 2283953). Put shortly: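 We measured antagonism of T3-type coactivator recruitment using a TR-FRET ratio (emission 520 and 495 nm) between a Tb-labelled anti-GST antibody on TRα LBD (2.5 nM) and SRC-2 peptide (200 nM). Activity was scaled between DMSO and T3 wells.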

Chain of PGR (gene 5241) (P06401 whole entry, looked up): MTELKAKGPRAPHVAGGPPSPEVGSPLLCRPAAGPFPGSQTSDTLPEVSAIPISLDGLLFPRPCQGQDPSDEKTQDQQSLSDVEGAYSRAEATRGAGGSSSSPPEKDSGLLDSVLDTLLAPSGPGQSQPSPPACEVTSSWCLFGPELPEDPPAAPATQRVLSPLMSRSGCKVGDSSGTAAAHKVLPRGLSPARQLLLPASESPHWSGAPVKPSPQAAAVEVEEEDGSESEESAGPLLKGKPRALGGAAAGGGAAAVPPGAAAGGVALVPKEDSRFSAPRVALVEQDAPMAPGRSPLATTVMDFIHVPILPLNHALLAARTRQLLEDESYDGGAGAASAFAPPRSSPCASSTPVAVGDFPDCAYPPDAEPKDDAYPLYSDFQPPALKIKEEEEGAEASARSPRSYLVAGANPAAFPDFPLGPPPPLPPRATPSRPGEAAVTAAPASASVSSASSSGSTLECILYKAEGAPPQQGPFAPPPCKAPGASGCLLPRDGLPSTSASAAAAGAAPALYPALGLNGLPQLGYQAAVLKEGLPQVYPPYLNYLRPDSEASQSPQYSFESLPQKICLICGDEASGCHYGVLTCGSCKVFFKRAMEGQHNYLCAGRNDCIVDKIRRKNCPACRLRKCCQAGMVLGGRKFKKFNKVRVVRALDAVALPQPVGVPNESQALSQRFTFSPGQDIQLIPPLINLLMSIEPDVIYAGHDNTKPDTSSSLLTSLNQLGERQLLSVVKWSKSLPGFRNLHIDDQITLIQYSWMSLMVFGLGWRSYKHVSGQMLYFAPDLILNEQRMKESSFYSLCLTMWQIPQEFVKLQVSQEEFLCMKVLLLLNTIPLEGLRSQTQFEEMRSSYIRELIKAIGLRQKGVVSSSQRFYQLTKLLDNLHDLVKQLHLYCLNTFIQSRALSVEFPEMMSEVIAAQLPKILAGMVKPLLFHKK
Chain of Retinoic acid receptor RXR-alpha (Homo sapiens) (P19793 whole entry, looked up): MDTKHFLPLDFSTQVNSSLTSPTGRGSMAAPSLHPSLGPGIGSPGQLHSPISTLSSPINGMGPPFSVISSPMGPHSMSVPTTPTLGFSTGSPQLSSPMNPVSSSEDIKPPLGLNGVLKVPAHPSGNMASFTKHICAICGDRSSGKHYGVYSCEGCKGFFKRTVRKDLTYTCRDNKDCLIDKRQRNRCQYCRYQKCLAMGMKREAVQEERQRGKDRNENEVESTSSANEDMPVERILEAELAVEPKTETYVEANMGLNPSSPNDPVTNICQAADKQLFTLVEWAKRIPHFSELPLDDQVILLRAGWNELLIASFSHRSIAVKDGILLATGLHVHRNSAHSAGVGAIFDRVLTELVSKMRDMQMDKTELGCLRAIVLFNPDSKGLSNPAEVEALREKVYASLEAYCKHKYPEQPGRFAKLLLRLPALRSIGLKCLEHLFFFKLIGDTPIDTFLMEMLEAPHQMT
Chain of THRB (gene 7068) (P10828 whole entry, looked up, the tested form may be a part): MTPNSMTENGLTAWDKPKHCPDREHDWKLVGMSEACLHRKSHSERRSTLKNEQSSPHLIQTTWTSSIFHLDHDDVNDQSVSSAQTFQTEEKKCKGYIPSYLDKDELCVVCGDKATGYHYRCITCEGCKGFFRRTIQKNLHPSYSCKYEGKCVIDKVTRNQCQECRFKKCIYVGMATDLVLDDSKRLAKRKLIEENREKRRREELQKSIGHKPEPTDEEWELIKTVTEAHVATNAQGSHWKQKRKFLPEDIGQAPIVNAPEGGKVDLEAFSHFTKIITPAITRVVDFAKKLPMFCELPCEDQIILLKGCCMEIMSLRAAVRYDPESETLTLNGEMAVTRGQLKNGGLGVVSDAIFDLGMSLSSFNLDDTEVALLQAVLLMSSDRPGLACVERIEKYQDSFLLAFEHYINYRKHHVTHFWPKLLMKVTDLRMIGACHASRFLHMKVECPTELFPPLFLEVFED
Chain of Cellular tumor antigen p53 (Homo sapiens) (P04637 whole entry, looked up): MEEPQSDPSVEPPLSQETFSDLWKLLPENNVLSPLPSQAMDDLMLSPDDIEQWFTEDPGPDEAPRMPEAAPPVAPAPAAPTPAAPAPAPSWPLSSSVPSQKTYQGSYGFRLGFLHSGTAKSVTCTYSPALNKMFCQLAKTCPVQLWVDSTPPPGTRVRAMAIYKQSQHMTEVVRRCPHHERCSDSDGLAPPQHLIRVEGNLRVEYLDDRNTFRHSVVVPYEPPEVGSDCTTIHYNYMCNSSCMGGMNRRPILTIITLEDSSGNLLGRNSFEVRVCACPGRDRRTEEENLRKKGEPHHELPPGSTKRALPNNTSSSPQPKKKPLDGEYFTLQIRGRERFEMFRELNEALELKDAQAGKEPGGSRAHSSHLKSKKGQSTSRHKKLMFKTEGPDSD
Chain of THRA (gene 7067) (P10827 whole entry, looked up, the tested form may be a part): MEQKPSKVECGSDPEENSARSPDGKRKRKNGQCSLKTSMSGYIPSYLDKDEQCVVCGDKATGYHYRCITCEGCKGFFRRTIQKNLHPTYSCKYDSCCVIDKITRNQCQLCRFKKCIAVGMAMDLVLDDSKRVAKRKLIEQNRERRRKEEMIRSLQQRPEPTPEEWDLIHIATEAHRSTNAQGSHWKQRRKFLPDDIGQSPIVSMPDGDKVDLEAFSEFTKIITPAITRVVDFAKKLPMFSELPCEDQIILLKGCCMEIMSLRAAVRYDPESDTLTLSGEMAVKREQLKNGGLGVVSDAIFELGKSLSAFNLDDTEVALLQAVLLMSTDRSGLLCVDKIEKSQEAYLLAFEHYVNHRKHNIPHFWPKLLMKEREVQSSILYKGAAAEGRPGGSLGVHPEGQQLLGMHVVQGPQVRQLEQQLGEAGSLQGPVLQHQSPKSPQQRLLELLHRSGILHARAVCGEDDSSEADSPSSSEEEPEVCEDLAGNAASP

In the case of `CCc1cc(Cl)c(OC)c(C(=O)NC[C@@H]2CCCN2CC)c1O`, the compound was classed as inactive in assay [1], in [2], in [3], in [4], in assay [5] and in assay [6]. In addition, the compound was called inactive (in assay [7]; in [8]; with THRB (gene 7068); in [9]; in assay [10]; in [11]).

As for `C=C1C(CCl)(CCl)C2(Cl)C(Cl)C(Cl)C1(Cl)C2(Cl)Cl` (stereo unspecified), the AC50 is 50.6 µM (active) and 13.5 µM (active) in assay [1]; 76.7 µM (active) and 35.7 µM (active) in [2]; 45.6 µM (active) and 12 µM (active) in assay [3]; 86.4 µM (active) and 20.9 µM (active) in assay [4]; 67.2 µM (active) and 17.1 µM (active) in assay [5]; 68.4 µM (active) and 24.1 µM (active) in [6]. The half-maximal activity concentration (AC50) in [7] is 45.6 µM (active) and 15.7 µM (active); in assay [8], 86.6 µM (active) and 36.1 µM (active); with PGR (gene 5241), 23000 nM (active). The outcome in assay [12] and in assay [13] was inactive.

As for `C#C[C@]1(O)CC[C@H]2[C@@H]3CCc4cc(OC5CCCC5)ccc4[C@H]3CC[C@@]21C`, the result in [1], in assay [2], in assay [3], in [4], in assay [5] and in assay [6] was inactive. Further, the outcome in [8], in assay [12] and in assay [13] was inactive. In addition, the half-maximal activity concentration (AC50) was 37.8 µM (active) in assay [7] and 13600 nM (active) with PGR (gene 5241).

With `COc1cc(C)c(/C=C/C(C)=C/C=C/C(C)=C/C(=O)O)c(C)c1C`, the compound was called inactive in [1], in [3], in [4], in assay [5], in [7] and in assay [8]. Moreover, the AC50 in assay [2] is 33.4 µM (active); in assay [6], 36 µM (active).

For `CCCCCCNC(=O)n1cc(F)c(=O)[nH]c1=O`, the AC50 in [1] is 709 nM (active); in [2], 0.77 µM (active); in assay [3], 1.26 µM (active); in assay [4], 2.57 µM (active); in assay [5], 3.62 µM (active); in [6], 2.87 µM (active). For the same compound, the AC50 was 1.02 µM (active) in assay [7], 2.24 µM (active) in assay [8] and 12000 nM (active) in [14]. In addition, the call in [9] and in assay [11] was inactive.

As to `COC(=O)Nc1nc2ccc(Sc3ccccc3)cc2[nH]1`, the outcome (in assay [1]; in assay [3]; in [5]; in [7]; in the assay with THRA (gene 7067); in assay [9]) was inactive. The outcome in assay [10] and in assay [11] was inactive. Besides, the half-maximal activity concentration (AC50) in assay [2] is 99.9 nM (active) and 139 nM (active); in [4], 163 nM (active) and 98.8 nM (active); in assay [6], 161 nM (active) and 97.3 nM (active); in [8], 122 nM (active) and 96.1 nM (active); with THRB (gene 7068) it was 868 nM (active).

With `NC(N)=NCc1cccc(I)c1`, the compound was classed as inactive in [1], in assay [2], in assay [3], in [4], in [5] and in assay [6]. Moreover, the outcome (in [7]; in [8]; in assay [14]; in the assay with THRA (gene 7067); in the assay with THRB (gene 7068); in assay [9]) was inactive. Further, the result in [10] and in [11] was inactive.

Turning to `O=C(Nc1ccc(Cl)c(Cl)c1)C1CC1`, the compound was classed as inactive in assay [1], in assay [2], in assay [3], in [4], in [5] and in assay [6]. Also, the compound was classed as inactive (in assay [7]; in assay [8]; with PGR (gene 5241); in assay [12]; in assay [13]).

One may read the AC50 as the concentration giving half of the maximal activity seen.
